Measurements from PubChem BioAssay.
Active and inactive are the calls of the source. Cut-off read from the data, not from the text of the source: active = fold change permeability below about 0.7 or above about 1.3; inactive = in between.

Experiment: compounds altering in vitro BBB leakiness – cell-based, FITC-avidin fluorescence, HTS, primary screen (AID 1963498); note: test concentration not given here
Settings: brain endothelial barrier, actives lie on both sides

Fold change permeability, active:
O=C(Nc1ccccc1C(=O)NC1CCCCNC1=O)c1cc2ccccc2s1 (stereo not given) 1.9
N=C(N)N1CCc2ccccc2C1 1.3
COC(=O)C1=C(C)NC(C)=C(C(=O)O[C@@H]2CCCN(Cc3ccccc3)C2)[C@@H]1c1cccc([N+](=O)[O-])c1 1.4
Nc1nc(OCc2cc(Br)cs2)c2[nH]cnc2n1 1.5
CCCCCCCCCCCCCCCC(=O)OC(CC(=O)O)C[N+](C)(C)C (stereo not given) 1.3
O=C(O)CSCC(=O)NC1CCSC1=O (stereo not given) 1.7
O=C1NC(=O)c2c1c(-c1ccccc1)cc1[nH]c3ccc(O)cc3c21 0.7
CN1CCC(=C2c3ccccc3CC(=O)c3sccc32)CC1 1.4
CC(C)CN(C[C@@H](O)[C@H](Cc1ccccc1)NC(=O)O[C@H]1CO[C@H]2OCC[C@H]21)S(=O)(=O)c1ccc(N)cc1 1.4
CC1(C)CCC2=C(O1)c1ccccc1C(=O)C2=O 1.8
Cc1cc(C)cc(NC(=O)CN(c2cc([N+](=O)[O-])ccc2C)S(C)(=O)=O)c1 1.5
CCCN(CC1CC1)c1nc(C)nc(Nc2c(Cl)cc(Cl)cc2Cl)c1Cl 1.3
CCN(CC)CC#CCOC(=O)C(O)(c1ccccc1)C1CCCCC1 (stereo not given) 1.3
COc1cc(CNC(=O)CCCCCCC(C)C)ccc1O 0.7
N#CC(C#N)=C(N)/C(C#N)=C/c1ccc(O)cc1 0.7

Fold change permeability, inactive:
CCN(CC)CCNC(=O)c1ccc(NC(C)=O)cc1 1.1
NC(=O)C(c1ccccc1)(c1ccccc1)[C@@H]1CCN(CCc2ccc3c(c2)CCO3)C1 0.8
CCCCOc1cc(CC2CNC(=O)N2)ccc1OC (stereo not given) 0.8
O=C(O)C1=CC(=C(c2ccc(O)c(C(=O)O)c2)c2ccc(O)c(C(=O)O)c2)C=CC1=O 0.9
Cc1cc(C(C)(C)C)c(O)c(C)c1CC1=NCCN1 0.8
O=P(O)(O)C(O)(Cn1ccnc1)P(=O)(O)O 0.8
O=c1[nH]cc(F)c(=O)[nH]1 0.8
O=C(C1CCCCC1)N1CC(=O)N2CCc3ccccc3C2C1 (stereo not given) 1.2
COCCOC(=O)C1=C(C)NC(C)=C(C(=O)OC/C=C/c2ccccc2)C1c1cccc([N+](=O)[O-])c1 (stereo not given) 1.2
Oc1ccc(-c2nc(-c3ccc(F)cc3)c(-c3ccncc3)[nH]2)cc1 1.1
O=C(NCc1cccnc1)c1ccc([N+](=O)[O-])o1 1
CN1CCC(=C2c3ccccc3CCn3c(C=O)cnc32)CC1 1
Cc1cc(Cl)ccc1OCCCC(=O)NO 1
Nc1ncnc2c1nc(Sc1ccc(Cl)cc1)n2C1OC2COP(=O)(O)O[C@@H]2[C@@H]1O (stereo not given in full) 0.9
CC(=O)C1=C(C)N(c2cccc(C(F)(F)F)c2)C(=O)N[C@@H]1c1ccc(C#N)nc1 1.1
NC(=O)c1cn(Cc2c(F)cccc2F)nn1 0.9
CC1(C)OC(=O)C(c2cccc(F)c2)=C1c1ccc(S(C)(=O)=O)cc1 0.9
Cc1ccc(S(=O)(=O)/C=C/C#N)cc1 1.1
Cc1[nH]c(=O)c(C#N)cc1-c1ccc2nccn2c1 0.8
C=CCN1CCc2c(cc(O)c(O)c2Cl)C(c2ccccc2)C1 (stereo not given) 1
NC(=Nc1ccccc1)NC(=O)c1nc(Cl)c(N)nc1N 1.2
COC(=O)C(N)Cc1ccc(Cl)cc1 (stereo not given) 1.1
NCCCCN 0.9
COc1cc2nc(N(C)CCCNC(=O)C3CCCO3)nc(N)c2cc1OC (stereo not given) 1
C[N+](C)(C)CCO 1
